# Experimental data published in PubChem BioAssay AID1159580 (chemical genetic matrix, 2015).
# In all, about 5,500 compounds went through this assay and about 2,000 (36%) were called active. Not shown: some 18% with an inconclusive outcome. The list shows a part of the results. Values without a mark were called inactive. Cut-off read from the data, not from the text of the source: active = normalized growth mostly below about 0.91 (no sharp cut-off); inconclusive = no clear call, values can overlap the other calls; inactive = mostly above about 0.92.
# Test: chemical genetic growth profiling, strain panel (AID 1159580);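 note: tested at 20 µM; growth read once vehicle control cultures reached saturation at 30 °C; 1 = growth at the plate median or of vehicle wells; lower values mean less growth of the strain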
# Conditions: S. cerevisiae deletion strains, growth OD
# [1] = locus YAR019C, strain CDC15, active compounds read low
# [2] = locus YBL105C, strain PKC1, active compounds read low
# [3] = locus YBR135W, strain CKS1, active compounds read low
# [4] = locus YBR136W, strain MEC1, active compounds read low
# [5] = locus YBR160W, strain CDC28, active compounds read low
# [6] = locus YDL017W, strain CDC7, active compounds read low
# [7] = locus YDL028C, strain MPS1, active compounds read low
# [8] = locus YDL101C, strain DUN1, active compounds read low
# [9] = locus YDL108W, strain KIN28, active compounds read low
# [10] = locus YDL132W, strain cdc53, active compounds read low
# [11] = locus YDL214C, strain PRR2, active compounds read low
# [12] = locus YDR052C, strain DBF4, active compounds read low
# [13] = locus YDR054C, strain cdc34, active compounds read low
# [14] = locus YDR226W, strain ADK1, active compounds read low
# [15] = locus YDR477W, strain SNF1, active compounds read low
# [16] = locus YER123W, strain YCK3, active compounds read low
# [17] = locus YER133W, strain GLC7, active compounds read low
# [18] = locus YFL009W, strain cdc4, active compounds read low
# [19] = locus YFL029C, strain CAK1, active compounds read low
# [20] = locus YFR003C, strain YPI1, active compounds read low
# [21] = locus YFR019W, strain FAB1, active compounds read low
# [22] = locus YFR028C, strain CDC14, active compounds read low
# [23] = locus YGR040W, strain KSS1, active compounds read low
# [24] = locus YGR052W, strain FMP48, active compounds read low
# [25] = locus YGR092W, strain DBF2, active compounds read low
# [26] = locus YHR030C, strain SLT2, active compounds read low
# [27] = locus YHR079C, strain IRE1, active compounds read low
# [28] = locus YHR082C, strain KSP1, active compounds read low
# [29] = locus YHR205W, strain SCH9, active compounds read low
# [30] = locus YIL147C, strain SLN1, active compounds read low
# [31] = locus YJL095W, strain BCK1, active compounds read low
# [32] = locus YJL128C, strain PBS2, active compounds read low
# [33] = locus YJL157C, strain FAR1, active compounds read low
# [34] = locus YJR016C, strain ILV3, active compounds read low
# [35] = locus YJR066W, strain TOR1 (second series), active compounds read low
# [36] = locus YJR066W, strain TOR1, active compounds read low
# [37] = locus YKL048C, strain ELM1, active compounds read low
# [38] = locus YKL067W, strain YNK1, active compounds read low
# [39] = locus YKL101W, strain HSL1, active compounds read low
# [40] = locus YKL193C, strain SDS22, active compounds read low
# [41] = locus YKL203C, strain TOR2, active compounds read low
# [42] = locus YLR113W, strain HOG1, active compounds read low
# [43] = locus YLR133W, strain CKI1, active compounds read low
# [44] = locus YLR403W, strain SFP1, active compounds read low
# [45] = locus YML070W, strain DAK1, active compounds read low
# [46] = locus YMR001C, strain CDC5, active compounds read low
# [47] = locus YMR205C, strain PFK2 (second series), active compounds read low
# [48] = locus YMR277W, strain FCP1, active compounds read low
# [49] = locus YNL006W, strain LST8, active compounds read low
# [50] = locus YNL020C, strain ARK1, active compounds read low
# [51] = locus YNL161W, strain CBK1, active compounds read low
# [52] = locus YNL183C, strain NPR1, active compounds read low
# [53] = locus YNL207W, strain RIO2, active compounds read low
# [54] = locus YNL222W, strain SSU72, active compounds read low
# [55] = locus YNL307C, strain MCK1 (second series), active compounds read low
# [56] = locus YOL078W, strain AVO1, active compounds read low
# [57] = locus YOL136C, strain PFK27, active compounds read low
# [58] = locus YOR061W, strain CKA2, active compounds read low
# [59] = locus YOR119C, strain RIO1, active compounds read low
# [60] = locus YOR231W, strain MKK1, active compounds read low
# [61] = locus YOR329C, strain SCD5, active compounds read low
# [62] = locus YPL031C, strain PHO85, active compounds read low
# [63] = locus YPL153C, strain RAD53, active compounds read low
# [64] = locus YPL204W, strain HRR25, active compounds read low
# [65] = locus YPL209C, strain IPL1, active compounds read low
# [66] = locus YPL256C, strain CLN2, active compounds read low
# [67] = locus YPR025C, strain CCL1, active compounds read low
# [68] = locus YPR106W, strain ISR1, active compounds read low
# [69] = locus YPR111W, strain DBF20, active compounds read low
# [70] = strain NNK1, active compounds read low
# [71] = strain TSCII, active compounds read low
smiles,measurement,setting,value
Cc1ccc(-n2cccc2)c(NS(=O)(=O)c2ccc(-c3ccno3)s2)c1,normalized growth,[1],0.94
same,normalized growth,[2],0.947
same,normalized growth,[3],0.944
same,normalized growth,[4],0.953
same,normalized growth,[5],0.938
same,normalized growth,[6],0.957
same,normalized growth,[7],0.933
same,normalized growth,[8],0.958
same,normalized growth,[9],0.937
same,normalized growth,[10],0.943
same,normalized growth,[11],0.899
same,normalized growth,[12],0.962
same,normalized growth,[13],0.941
same,normalized growth,[14],0.929
same,normalized growth,[15],0.894
same,normalized growth,[16],0.868
same,normalized growth,[17],0.902
same,normalized growth,[18],0.93
same,normalized growth,[19],0.936
same,normalized growth,[20],0.957
same,normalized growth,[21],0.976
same,normalized growth,[22],0.94
same,normalized growth,[23],0.914
same,normalized growth,[24],0.898
same,normalized growth,[25],0.76
same,normalized growth,[26],0.667 (active)
same,normalized growth,[27],0.847
same,normalized growth,[28],0.888
same,normalized growth,[29],0.862
same,normalized growth,[30],0.941
same,normalized growth,[31],0.816
same,normalized growth,[32],0.891
same,normalized growth,[33],0.921
same,normalized growth,[34],0.941
same,normalized growth,[35],0.889
same,normalized growth,[36],0.816
same,normalized growth,[37],0.924
same,normalized growth,[38],0.885
same,normalized growth,[39],0.894
same,normalized growth,[40],0.941
same,normalized growth,[41],0.979
same,normalized growth,[42],0.774 (active)
same,normalized growth,[43],0.923
same,normalized growth,[44],0.915
same,normalized growth,[45],0.905
same,normalized growth,[46],0.947
same,normalized growth,[47],0.918
same,normalized growth,[48],0.93
same,normalized growth,[49],0.965
same,normalized growth,[50],0.939
same,normalized growth,[51],0.953
same,normalized growth,[52],0.9
same,normalized growth,[53],0.939
same,normalized growth,[54],0.943
same,normalized growth,[55],0.9
same,normalized growth,[56],0.941
same,normalized growth,[57],0.906
same,normalized growth,[58],0.906
same,normalized growth,[59],0.923
same,normalized growth,[60],0.833
same,normalized growth,[61],0.952
same,normalized growth,[62],0.896
same,normalized growth,[63],0.872
same,normalized growth,[64],0.883
same,normalized growth,[65],0.953
same,normalized growth,[66],0.791 (active)
same,normalized growth,[67],0.95
same,normalized growth,[68],0.932
same,normalized growth,[69],0.926
same,normalized growth,[70],0.938
same,normalized growth,[71],0.942
O=S(=O)(Nc1ccccc1Oc1ccccc1)c1ccc(-c2ccno2)s1,normalized growth,[1],0.974
same,normalized growth,[2],0.961
same,normalized growth,[3],0.966
same,normalized growth,[4],0.968
same,normalized growth,[5],0.961
same,normalized growth,[6],0.969
same,normalized growth,[7],0.965
same,normalized growth,[8],0.968
same,normalized growth,[9],0.972
same,normalized growth,[10],0.964
same,normalized growth,[11],0.916
same,normalized growth,[12],0.978
same,normalized growth,[13],0.965
same,normalized growth,[14],0.968
same,normalized growth,[15],0.943
same,normalized growth,[16],0.911
same,normalized growth,[17],0.964
same,normalized growth,[18],0.96
same,normalized growth,[19],0.96
same,normalized growth,[20],0.969
same,normalized growth,[21],0.97
same,normalized growth,[22],0.963
same,normalized growth,[23],0.929
same,normalized growth,[24],0.976
same,normalized growth,[25],0.916
same,normalized growth,[26],0.961
same,normalized growth,[27],0.954
same,normalized growth,[28],0.98
same,normalized growth,[29],0.933
same,normalized growth,[30],0.969
same,normalized growth,[31],0.962
same,normalized growth,[32],0.953
same,normalized growth,[33],0.924
same,normalized growth,[34],0.964
same,normalized growth,[35],0.919
same,normalized growth,[36],1
same,normalized growth,[37],0.932
same,normalized growth,[38],0.941
same,normalized growth,[39],0.893
same,normalized growth,[40],0.962
same,normalized growth,[41],0.982
same,normalized growth,[42],0.769 (active)
same,normalized growth,[43],0.914
same,normalized growth,[44],0.891
same,normalized growth,[45],0.906
same,normalized growth,[46],0.968
same,normalized growth,[47],0.948
same,normalized growth,[48],0.965
same,normalized growth,[49],0.973
same,normalized growth,[50],0.924
same,normalized growth,[51],0.968
same,normalized growth,[52],0.954
same,normalized growth,[53],0.966
same,normalized growth,[54],0.961
same,normalized growth,[55],0.932
same,normalized growth,[56],0.963
same,normalized growth,[57],0.908
same,normalized growth,[58],0.921
same,normalized growth,[59],0.995
same,normalized growth,[60],0.888
same,normalized growth,[61],0.968
same,normalized growth,[62],0.944
same,normalized growth,[63],0.93
same,normalized growth,[64],0.927
same,normalized growth,[65],0.965
same,normalized growth,[66],0.873
same,normalized growth,[67],0.971
same,normalized growth,[68],0.946
same,normalized growth,[69],0.929
same,normalized growth,[70],0.948
same,normalized growth,[71],0.967
